In all, about 2,400 compounds went through this assay and about 2,200 (92%) were called active. The set was probably picked from earlier hits. The list shows a part of the results. Unmarked numbers belong to inactive results.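 Rule for the calls: active = mean inhibition over triplicate runs exceeds the cutoff derived for the earlier primary screen (cut at about 25% in these data); inactive = the rest.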
Each molecule was assayed against Platelet-activating factor acetylhydrolase IB subunit alpha2 (Homo sapiens) (UniProt P68402) (assay: PAFAH1B2 inhibitors, confirmation, biochemical, fluorescence polarization, FP-rhodamine probe, triplicate (AID 493034;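 note: 0% = enzyme with DMSO and 100% = wells lacking PAFAH1B2 protein; inhibitors lower polarization by leaving the probe unbound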)). Conditions: recombinant PAFAH1B2, FP-rhodamine probe fluorescence polarization; at 3.39 µM; hits give high values.
Platelet-activating factor acetylhydrolase IB subunit alpha2 (Homo sapiens), sequence (P68402 whole entry, looked up): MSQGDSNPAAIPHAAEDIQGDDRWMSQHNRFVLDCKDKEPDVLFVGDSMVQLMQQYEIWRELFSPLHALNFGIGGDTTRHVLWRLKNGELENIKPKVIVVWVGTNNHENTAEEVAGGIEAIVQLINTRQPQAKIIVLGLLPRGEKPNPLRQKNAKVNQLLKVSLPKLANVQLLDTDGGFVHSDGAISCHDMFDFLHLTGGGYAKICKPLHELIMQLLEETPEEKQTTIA

Row | Structure (SMILES) | inhibition
1 | CC(NC(=O)c1ccc([N+](=O)[O-])o1)C12CC3CC(CC(C3)C1)C2 (stereo not drawn) | 18%
2 | Cc1ccccc1S(=O)(=O)N1[C@@H](c2ccc(Br)cc2)C(C(=O)O)=CC[C@H]1c1ccc(Cl)cc1 | 83.2% (active)
3 | CN(C)c1ccsc1C(=O)NNS(=O)(=O)c1ccc(Cl)cc1 | 17.9%
4 | CCn1c(SCC(N)=O)nc2c(c1=O)C1(CCCC1)Cc1ccccc1-2 | 20.1%
5 | CC1CC(C)CN(C(=O)Cc2c(C(=O)O)[nH]c3ccc(Cl)cc23)C1 (stereo not drawn) | 73.8% (active)
6 | Clc1ccc(SCCCCn2ccnc2)cc1 | 62.5% (active)
7 | O=C1NC[C@@H](c2ccccc2)OC(=O)[C@H](Cc2ccc(F)cc2)CC/C=C/C[C@H]1CC(=O)N(CCO)Cc1ccccc1 | 52.6% (active)
8 | Cc1ccc(S(=O)(=O)N2CCN(C(=S)NCCc3ccccc3)CC2)cc1 | 34.8% (active)
9 | CN(CC(=O)Nc1ccc(C#N)cc1)Cc1ccc(Cl)cc1 | 19.9%
10 | CCC1=NN2C(=N)/C(=C\c3cccn3-c3ccc(Cl)cc3)C(=O)N=C2S1 | 36.4% (active)
11 | O=C(O/N=C1/CCCc2occc21)c1ccc(Cl)cc1Cl | 19.3%
12 | Cc1cc(C(C)(C)C)cc(S(=O)(=O)Nc2cccc(C(=O)O)c2)c1C | 23.3%
13 | O=C(O)CCn1cc(/C=C\C(=O)c2ccc(Cl)cc2)c(-c2cccc(Br)c2)n1 | 41.1% (active)
14 | N#CC(=C1C=CC(=NO)C(Cl)=C1)c1ccc(Cl)cc1 | 29.9% (active)
15 | CC(C(=O)O)N1C(=O)C2C3CC(C2C1=O)C1C(c2ccccc2)c2sc(=O)[nH]c2SC31 (stereo not drawn) | 43.1% (active)
16 | O=C(Nc1sc(-c2ccccc2)cc1C(=O)O)c1ccccc1 | 28.8% (active)
17 | Cc1ccc(S(=O)(=O)Nc2ccccc2-c2ccccc2NS(=O)(=O)c2ccc(C)cc2)cc1 | 43.8% (active)
18 | O=C(O)C/C(=C\c1cc2c(cc1Br)OCO2)c1nc2ccccc2s1 | 22.2%
19 | Cc1ccc(S(=O)(=O)CCC(=O)NCCN2C(=O)S/C(=C/c3ccc(F)cc3)C2=O)cc1 | 21.1%
20 | CN(CCc1ccccn1)C(=S)NC(=O)c1ccco1 | 3.54%
21 | O=C(CCc1ccccc1)c1c(O)cc(O)cc1O | 26.6% (active)
22 | CC(C)(c1ccc(O)cc1)c1ccc(O)cc1 | 42.2% (active)
23 | Cc1ccc(S(=O)(=O)N2[C@@H](c3ccc(Cl)cc3)C(C(=O)O)=CC[C@H]2c2ccc(Cl)c(Cl)c2)cc1 | 85.8% (active)
24 | O=C1NC[C@H](c2ccccc2)OC(=O)[C@H](Cc2ccc(F)cc2)C/C=C\C[C@H]1CC(=O)N(CCO)Cc1ccccc1 | 49.6% (active)

Row | Structure (SMILES) | inhibition
25 | O=C1N(c2ccccc2)C(c2ccccc2)C12CCCCC2 (stereo not drawn) | 24%
26 | Nc1nc(-c2ccc(Br)cc2)cs1 | 92.3% (active)
27 | O=C(O)COc1ccc(Br)cc1C(c1c(C(=O)O)[nH]c2ccccc12)c1c(C(=O)O)[nH]c2ccccc12 | 46.4% (active)
28 | O=C(Nc1ccccc1Cl)Oc1ccc(-c2ccccc2)cc1 | 53.8% (active)
29 | Cc1ccc2[nH]c(C(=O)O)c(NC(=O)[C@@H]3C[C@@H]3c3ccccc3)c2c1 | 17.5%
30 | O=C(Oc1ccc(OC(=O)c2ccco2)c(S(=O)(=O)c2ccc(Br)cc2)c1)c1ccco1 | 34% (active)
31 | O=[N+]([O-])c1cc(C2Nc3cccc4cccc(c34)N2)ccc1Cl | -0.07%
32 | CCc1cccc(Nc2cnn(C34C[C@@H]5C[C@@H](CC(CC(=O)O)(C5)C3)C4)c(=O)c2Cl)c1 | 20.4%
33 | Cc1nn(-c2ccccc2)c(Cl)c1CN(C(=O)CCl)c1ccc(Cl)cc1 | 21.7%
34 | COc1ccc2[nH]c(C(=O)NCCN3CCOCC3)cc2c1 | 6.21%
35 | CCCCCCCCCCCC(=O)O | 21.5%
36 | C[C@H]1CN([C@@H](C)CO)C(=O)c2cccc(NC(=O)Nc3ccc(C(F)(F)F)cc3)c2O[C@@H]1CN(C)C(=O)Nc1ccc(F)cc1 | 57% (active)
37 | CC1CCN(S(=O)(=O)c2ccc(NC(=O)CSc3nnnn3C)cc2)CC1 | 33.1% (active)
38 | COC(=O)c1sccc1NC(=O)CC1C(=O)NCCN1C(=O)Nc1ccc(OCc2ccccc2)cc1 (stereo not drawn) | 52.2% (active)
39 | Clc1ccc(OCCSCc2nc3ccccc3[nH]2)cc1 | 22.6%
40 | C=CC[C@H](CC(=O)N(CCO)Cc1ccccc1)C(=O)N[C@H](COC(=O)[C@@H](CC=C)Cc1ccc(F)cc1)Cc1ccccc1 | 58% (active)
41 | O=c1[nH]c(NCCO)nc2c1C1(CCCC1)Cc1ccccc1-2 | 22.6%
42 | O=C(O)c1sccc1SCc1ccc(Cl)cc1Cl | 22.4%
43 | CCOC(=O)C(CC(=O)O)=C(c1ccccc1)c1ccccc1 | 17.7%
44 | C[C@H](NC(=O)c1nc[nH]c1C(=O)NCC(=O)OCc1ccccc1)c1ccccc1 | 23.8%
45 | Cc1ccc(S(=O)(=O)N2[C@@H](c3ccc(Br)cc3)C(C(=O)O)=CC[C@H]2c2ccc(C(C)C)cc2)cc1 | 93.5% (active)
46 | CC(C)(C)c1ccc(S(=O)(=O)/N=C2\C=C(NS(=O)(=O)c3ccccc3)C(=O)c3ccccc32)cc1 | 11.4%
47 | Cc1nc(SCCC(=O)O)c2cc(-c3ccccc3)sc2n1 | 33.6% (active)
48 | CCOc1ccc2nc(NC(=O)CSc3nc(-c4ccccc4)c(C#N)c(=O)[nH]3)sc2c1 | 81.7% (active)

— PubChem BioAssay AID493034 (The Scripps Research Institute Molecular Screening Center, 2011)
